Measured values taken from PubChem BioAssay (NCI).
The panel holds about 83,000 compounds, 20% with a hit somewhere; the sample as a whole holds those more often.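 A percent growth of 40 corresponds to 60% growth inhibition; 0 means no net growth; -100 means all cells died. Active threshold: below 10.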 Values without a mark were called inactive. The source made the active and inactive calls.

Legend:
Experiment in all cases: NCI-60 one-dose screen, 48 h (100 = growth as untreated, 0 = no growth, -100 = all killed)
Details in all cases: 10 µM unless noted
NCI-H23 lung = tested on: NCI-H23 lung
NCI-H226 lung = tested on: NCI-H226 lung
NCI-H322M lung = tested on: NCI-H322M lung
HOP-62 NSCLC = tested on: HOP-62 NSCLC
NCI-H460 lung = tested on: NCI-H460 lung
HOP-92 NSCLC = tested on: HOP-92 NSCLC
NCI-H522 lung = tested on: NCI-H522 lung
A549/ATCC NSCLC = tested on: A549/ATCC NSCLC
786-0 renal = tested on: 786-0 renal
COLO 205 colon = tested on: COLO 205 colon

Row | SMILES | growth (NCI-H23 lung) | growth (NCI-H226 lung) | growth (NCI-H322M lung) | growth (HOP-62 NSCLC) | growth (NCI-H460 lung) | growth (HOP-92 NSCLC) | growth (NCI-H522 lung) | growth (A549/ATCC NSCLC) | growth (786-0 renal) | growth (COLO 205 colon)
1 | Nc1c(C(=O)c2ccc(Br)cc2)sc2nc3c(cc12)CCCC3 | 97.4% | 92.2% | 101% | 98.6% | 103% | 89.2% | 43.1% | 96.8% | 98.2% | 104%
2 | O=C(O)C1[S][Sb]([CH](C(=O)O)[CH](C(=O)O)[Sb]2[S]C(C(=O)O)C(C(=O)O)[S]2)[S]C1C(=O)O (stereo not given) | 104% | 105% | 95.8% | 123% | 84.6% | 91.6% | 42.4% | 89.2% | 93.7% | 114%
3 | CCOC(=O)c1ccc(N(CCC(=O)O)C(C)=O)cc1 | 111% | 102% | 92.1% | 108% | 111% | 96.2% | 95% | 104% | 104% | 119%
4 | Nc1nc2ccc([C@@H]3Nc4ccc5[nH]ncc5c4[C@H]4[C@H]5CCC(C5)[C@H]43)cc2s1 | 23.2% | 24.2% | -13% (active) | 12.2% | -26.8% (active) | 74.7% | -65.7% (active) | 25.8% | 43.9% | 6.12% (active)
5 | O=C(Nc1cnc(C(F)(F)F)cn1)c1cc(Cl)ccc1O | 2.55% (active) | 8.55% (active) | 7.76% (active) | -4.96% (active) | 4.18% (active) | -6.58% (active) | -12.6% (active) | 2.57% (active) | 0.361% (active) | 14.2%
6 | Cc1ccc(S(=O)(=O)NC(CCC(=O)Nc2ccc(Cl)cc2)C(=O)Nc2ccc(Cl)cc2)cc1 (stereo not given) | 38.8% | 57.9% | 40% | 14.5% | 7.89% (active) | -20.4% (active) | -29.7% (active) | 27.6% | 16.9% | 52.7%
7 | CN1CCN(Cc2ccc(NC(=O)c3cncc(C#Cc4cnc5cccnn45)c3)cc2C(F)(F)F)CC1 | -7.84% (active) | -3.9% (active) | 6.52% (active) | -6.79% (active) | -12.6% (active) | -9.42% (active) | -37.1% (active) | 4.87% (active) | 6.51% (active) | -48.1% (active)
8 | O=[N+]([O-])c1cc(F)c2cccnc2c1O | 87.8% | 102% | 100% | 97.1% | 92.1% | 104% | 60.8% | 105% | 102% | 104%
9 | CN1CCN(c2ccc(N3Cc4ccccc4OC4=C3C(=O)c3c(O)ccc(O)c3C4=O)cn2)CC1 | -23.2% (active) | 35.2% | 4.57% (active) | 1.99% (active) | -22.4% (active) | -58.7% (active) | -53.3% (active) | -4.29% (active) | -77.4% (active) | -77.1% (active)
10 | CCN(CC)CCCC(C)Nc1cnc(C(=O)Nc2ccc(Cl)c3cccnc23)cn1 (stereo not given) | 80.4% | 39.1% | 35.3% | 43% | 3.47% (active) | 38.8% | 4.41% (active) | 23.4% | -44.2% (active) | -66.7% (active)
11 | CCCCCCCCCCCCCCCC1=NCC[N+]1(CCO)CCO | 53.7% | 73.4% | 84.7% | 57.7% | 3.37% (active) | 5.24% (active) | 40.8% | 50% | 55.5% | 82.8%
12 | COc1cc(C(=O)/C=C/c2cn(-c3ccccc3)nc2-c2cccc(Nc3ccnc4cc(Cl)ccc34)c2)cc(OC)c1OC | 100% | 98.1% | 88.1% | 78.2% | 90.5% | 73.3% | 106% | 91.5% | 89% | 88.9%
13 | O=C1/C(=C\c2cccn2C(=O)c2ccccc2)c2ccccc2N1c1c(Cl)cccc1Cl | 75.3% | 70.1% | 93.7% | 99.3% | 94.8% | 81.5% | 70.5% | 77.3% | 94% | 98%
14 | Nc1cccc(S(=O)(=O)c2cccc(N)c2)c1 | 111% | 107% | 124% | 111% | 120% | 97% | 111% | 111% | 108% | 117%
15 | CCCOC(=O)C1c2cc3c(cc2CC(C)C1C(=O)OCCC)OCO3 (stereo not given) | 85.8% | 94.1% | 80.9% | 95.3% | 103% | 70.3% | 70% | 92.6% | 94.5% | 121%
16 | COc1cc2nccc(Oc3ccc(NC(=O)C4(C(=O)Nc5ccc(F)cc5)CC4)cc3)c2cc1Oc1ccc(N)cn1 | 49.3% | 36.5% | 49.4% | 51.2% | 31% | -11.5% (active) | 51.3% | 22.7% | 39.1% | 8.91% (active)
17 | O=C1C(Cl)=C(N/N=c2/[nH][nH]/c(=N/NC3=C(Cl)C(=O)c4ccccc4C3=O)c3ccccc23)C(=O)c2ccccc21 | 82.5% | 74.8% | 58.4% | -10.5% (active) | 81.4% | 117% | 30.1% | 94.6% | 96% | 52.5%
18 | COc1cc(Cn2c(-c3ccccc3)cc3c2-c2oncc2CC3)cc(OC)c1OC | 48.4% | 51% | -13.2% (active) | 39% | 9.75% (active) | 28% | 5.31% (active) | 23.9% | 32.7% | 14.5%
19 | COc1ccc(/C(=C\c2ccc3c(c2)OCO3)C(=O)Nc2nc3ccccc3s2)cc1 | 106% | 97.6% | 94.4% | 95.5% | 110% | 104% | 81.5% | 93.9% | 97.2% | 110%
20 | CC(C)CC(NC(=O)OCC1c2ccccc2-c2ccccc21)C(=O)O (stereo not given) | 101% | 102% | 101% | 103% | 115% | 96.2% | 96.6% | 95.1% | 98% | 111%
21 | COc1cc2nccc(Oc3ccc(NC(=O)C4(C(=O)Nc5c(F)cc(F)cc5F)CC4)cc3)c2cc1Oc1ccc(N)cn1 | 53.6% | 37.7% | 74.8% | 67.7% | 65.4% | 2.04% (active) | 55% | 48% | 96.5% | 44.3%
22 | CO[C@@]12[C@@H]3NC3CN1C1=C(C(=O)C(N)=C(C)C1=O)[C@@H]2COC(N)=O (stereo not given in full) | -3.61% (active) | -5.36% (active) | 14.4% | 19.2% | -18.9% (active) | 12.8% | -9.07% (active) | -61% (active) | -3.82% (active) | -0.289% (active)
23 | C#CC[C@@H]1C[C@]2(C)[C@H]3CC=C4[C@H]5[C@@H](C)[C@H](C)CC[C@]5(C(=O)NCCCCN)CC[C@@]4(C)[C@]3(C)CC[C@H]2C(C)(C)[C@H]1OC(C)=O | 94.8% | 87.1% | 92.4% | 89.2% | 1.45% (active) | 44.1% | 81.7% | 72.6% | 79.9% | 6.68% (active)
24 | Cc1ccc(NC(=O)Cn2nncc2CN2C(=O)CSC2=O)cc1C | 96.8% | 90.7% | 103% | 98.5% | 105% | 112% | 94.8% | 102% | 108% | 106%
